# VACV mCherry inh: qHTS for Stage-Specific Inhibitors of Vaccinia Orthopoxvirus: mCherry Reporter Primary qHTS; Potency, µM (titrated, usually from 36.5 µM), for inactives: at the top dose activity change, negative = inhibition, usual class: inhibitors; Vaccinia virus mCherry reporter infection, fluorescence; actives 0.63% (n = 310,000); calls by dose curve; tested in A549 cells; note: potency is the fitted concentration of half-maximal effect; nearly all actives have a fitted effect of over 35% in size
# HCV inh: qHTS Assay for Inhibitors of Hepatitis C Virus (HCV); Huh7.5.1 HCVcc-Cre infection, luciferase reporter, 44 h; Potency, µM (doses to about 41.8 µM), without a hit: at the top dose activity change, negative = inhibition, hits mostly inhibitors; actives 3.4% (n = 340,000); AID 651820, 2012; note: potency is the fitted concentration of half-maximal effect
#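 HCVcc-Cre virus at an moi near 0.5 was added right after compound to cells cultured 4 h from seeding (1,000 cells/well). Luciferase activity was determined 44 h later, 15 min after substrate addition at RT.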
# Vaccinia Venus: qHTS for Stage-Specific Inhibitors of Vaccinia Orthopoxvirus: Venus Reporter Primary qHTS. actives 0.46% (n = 330,000). Potency, µM (top dose mostly 36.5 µM), inactives show at the highest dose activity change, negative = inhibition, usual class: inhibitors. Vaccinia virus Venus reporter expression, fluorescence. AID 720580, 2013; calls by dose curve; tested in A549 cells; note: potency is the fitted concentration of half-maximal effect; nearly all actives have a fitted effect of over 30% in size
# FMDV antiviral: High Throughput Screening for Foot and Mouth Disease Virus Antivirals | FMDV antiviral cell-based qHTS | Potency, µM (top dose mostly 57.9 µM), for inactives: at the top dose activity change, negative = inhibition, usual class: inhibitors | actives 1.2% (n = 410,000); calls by dose curve; tested in HEK293T cells; note: read-out not given here; potency is the fitted concentration of half-maximal effect; nearly all actives have a fitted effect of over 45% in size
# HCMV inh: qHTS Assay for inhibitors of the human cytomegalovirus (HCMV); AID 1259415, 2018; activity change, negative = inhibition, % at 57.5 µM; HFF cells, HCMV-luciferase reporter, 72 h; stronger effect = lower value; actives 4.5% (n = 410,000); in the data active = activity change below about -60%; inconclusive = no clear call, values can overlap the other calls; inactive = above about -39%
#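 Compounds were evaluated in HFFs infected with an HCMV luciferase reporter virus (MOI 1 PFU/cell). Luciferase in lysates collected 72 h post infection served as the replication measure.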
# Sm TGR inh: qHTS Assay for the Inhibitors of Schistosoma Mansoni Peroxiredoxins. actives 3% (n = 360,000). AID 485364, 2010. purified TGR, DTNB reduction, TNB absorbance 405 nm. Potency, µM (doses to about 114 µM), for inactives: top-dose activity change, negative = inhibition, actives largely listed as inhibitors. Schistosoma mansoni thioredoxin glutathione reductase (TGR), Q962Y6; note: potency is the fitted concentration of half-maximal effect; nearly all actives have a fitted effect of over 60% in size
#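 Kinetic colorimetric format: TGR-catalysed, NADPH-driven DTNB reduction monitored via TNB absorbance. Enzyme dispensed at 20 nM; compound exposure 15 min at room temperature before reaction start.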
# * marks the source's active call; other numbers are inactive results; i = inactive; ? = inconclusive; · = not tested or not shown; + = active, no number; ! = not active in a repeat; [ ] = remark or other dose. Most compounds without a hit are left out; they make up all but 9.3% or so of the library. Unless noted, calls come from the whole dose curve; as a rule, active = well fitted curve in the direction sought with a large enough effect; inconclusive = small, poorly fitted or top-dose-only effect, or another doubt; inactive = no such curve, though single readings can be large; an effect the other way counts as inactive or inconclusive. % is set by controls: 0 for no effect and ±100 for the full control effect.
SMILES,VACV mCherry inh,HCV inh,Vaccinia Venus,FMDV antiviral,HCMV inh,Sm TGR inh
CCOC(=O)C1CCCN(C2CC(=O)N(c3cccc(C)c3)C2=O)C1 (stereo unspecified),·,12%,·,1%,8,25µM*
COc1ccc(CC(C)N2CCN(c3cccc(C(F)(F)F)c3)CC2)cc1OC (stereo unspecified),i,11µM*,-24%,·,?,5%
Cc1ccc(Nc2sc(C(=O)c3ccccc3)c(N)c2C(N)=O)cc1,-17%,·,-12%,-12%,-1,50µM*
Cc1cc(O)c(C=O)c2c1C(=O)Oc1c(CO)c(O)c3c(c1O2)C(O)OC3=O (stereo unspecified),-6%,-8%,10%,-10%,·,14µM*
O=C(COC(=O)c1cccc(O)c1)NC(=O)Cc1ccccc1,-20%,8%,-5%,-1%,·,2%
CCCCCOCC1CC(C/C(C)=N/NC(N)=S)C(=O)O1 (stereo unspecified),22µM*,?,?,-10%,0,-1%
Cc1cccn2c(=O)c(C=O)c(N3CCCCC3)nc12,-7%,15%,-16%,-9%,?,-15%
Cc1n[nH]c(=O)c2c(NC(=O)CSc3nc4ccccc4c(=O)n3C(C)C)oc(C)c12,-27%,?,-17%,-26%,14,-6%
C=CCOC(=O)C(=O)/C=C/c1coc2ccccc2c1=O,i,40%,?,-14%,61,?
COc1ccc(S(=O)(=O)N2CCN=C2SCc2cccc(C)c2)cc1,0%,2%,-14%,?,-75*,1%
COc1cccc(-c2cc3nc(-c4ccccc4)cc(N4CCCC(O)C4)n3n2)c1 (stereo unspecified),·,4µM*,·,-25%,-33,20%
Cc1cn([C@H]2C[C@H](O)[C@@H](CCC(=O)NCc3ccccc3)O2)c(=O)[nH]c1=O,+,3.5µM*,?,-14%,-11,·
COC(=O)[C@]1(C)N[C@H](CN(C)C(=O)Nc2ccc(C)cc2)[C@@H]2C(=O)N(Cc3ccccc3)C(=O)[C@@H]21,i,2.8µM*,-8%,-9%,25,·
CN(C)S(=O)(=O)Oc1cccc(C(=O)Nc2ccccc2Cl)c1,·,-9%,·,-8%,9,11%
Nc1ccccc1N=Cc1ccc(-c2cccc(Cl)c2)o1,-9%,10µM*,?,?,42,?
N#CC1=C(N)C(C#N)(C#N)C(c2ccc[nH]2)C2CCCC=C12 (stereo unspecified),-2%,-3%,-1%,-3%,-26,16µM*
Cc1ccc2oc(C(=O)NCCC3CCCCO3)c(C)c2c1 (stereo unspecified),i,-1%,-13%,-7%,85,5%
COC(=O)CSc1nc(N)c(C#N)c(-c2ccc(O)cc2)c1C#N,·,1%,·,4µM*,5,-2%
Oc1cccc2c(CC(O)c3c[nH]c4ccccc34)ccnc12 (stereo unspecified),i,·,?,·,·,·
Cc1ccccc1C(=O)N1CCC(c2nc(-c3ccc(S(=O)(=O)N4CCCC4)cc3)no2)CC1,i,·,-14%,-3%,-3,-5%
CC(C)CC(NC(=O)/C(=C\c1ccco1)NC(=O)c1ccco1)C(=O)O (stereo unspecified),·,5%,·,-10%,4,35µM*
COc1ccc(C2C(C(=O)c3ccco3)=C(O)C(=O)N2Cc2cccnc2)cc1OC (stereo unspecified),-8%,7%,-2%,·,-21,5%
COc1cccc(-c2cc(C(=O)Nc3cc(C)n(Cc4ccc(Cl)cc4)n3)no2)c1,·,6.3µM*,·,?,-80*,7%
NC(=S)Cc1nc(-c2ccc(Cl)cc2)cs1,·,11µM*,·,-15%,?,0%
O=C(COc1ccccc1Cl)Nc1ccc(NC(=O)c2ccco2)cc1,i,-15%,-15%,-6%,-19,1%
SMILES,VACV mCherry inh,HCV inh,Vaccinia Venus,FMDV antiviral,HCMV inh,Sm TGR inh
O=[N+]([O-])c1cc(-c2nc(-c3ccccc3)no2)ccc1N1CCCC1,-25%,·,?,-12%,-80*,-6%
CCC1CCCCN1C(=O)c1cc2c(=O)n3cccc(C)c3nc2s1 (stereo unspecified),-5%,11%,1%,37%,·,-18%
Nc1ccc(Nc2ccccc2)c(Cl)c1,-3%,14%,2%,28%,-1,11µM*
Cc1nn(Cc2ccc(F)cc2)c2sc(C(=O)Nc3ccccc3N3CCOCC3)cc12,-14%,?,-5%,-14%,?,4%
Clc1ccc(COC(Cn2ccnc2)c2ccc(Cl)cc2Cl)cc1 (stereo unspecified),-10%,?,?,32µM*!,-23,4%
CN1CCN(C2CCN(c3ccc(Nc4nnc(Cl)c(Nc5ccccc5S(C)(=O)=O)n4)c(OC(CF)CF)c3)CC2)CC1,?,11µM*,?,-19%,0,·
O=C(C1COc2ccccc2O1)N1CCOCC1 (stereo unspecified),·,-3%,1%,-14%,-17,0%
O=C(Nc1cccc2ccccc12)OC1C=CS(=O)(=O)C1 (stereo unspecified),11µM*,?,?,-17%,-70*,-14%
Cc1nn(CCC(N)=O)c2nc(-c3cccs3)cc(C(F)(F)F)c12,-9%,10µM*,-27%,?,39,4%
CC(=O)Nc1ccc(N2C(=O)c3cccc4c(O)ccc(c34)C2=O)cc1,i,3%,272%,-15%,?,?
Cc1nnc(SCC(=O)N/N=C/c2cn(-c3ccccc3)nc2-c2ccccc2)n1-c1ccccc1,?,?,?,28µM*,3,18%
CCS(=O)(=O)N1CCN(c2ccc([N+](=O)[O-])c(N3CCOCC3)c2)CC1,-10%,-9%,-12%,-3%,-2,18%
O=C(NCC(c1cccs1)S(=O)(=O)c1cccs1)c1ccc(F)c(F)c1 (stereo unspecified),-10%,·,-6%,-15%,-15,?
CC1=CC(C)(C)Nc2ccc(OC(=O)C(Cc3ccccc3)N3C(=O)c4ccccc4C3=O)cc21 (stereo unspecified),·,19%,-1%,0%,?,7%
CCOC(=O)C(CN1CCCC1)c1ccccc1 (stereo unspecified),i,16%,-9%,-15%,-24,0%

# Screening results: PubChem, National Center for Advancing Translational Sciences (NCATS)
